Results taken from publication PMC5540273 (PLoS ONE, 2017).
Values joined by “and” are separate entries in the source; they are usually repeats but may differ in a detail not shown here. Equal values may be shown once. Read-outs that look alike come from different tables or passages of the source.

Legend:
[1] = tested on: T1, PIP5K2C; conditions: concentration: 1 μM, replicates: in singlicate, n = 1
T1 construct: gene PIP4K2C

[2] = tested on: T2, PKAC-alpha; conditions: concentration: 1 μM, replicates: in singlicate, n = 1
T2 construct: gene PRKACA

[3] = tested on: T3, PKAC-beta; conditions: concentration: 1 μM, replicates: in singlicate, n = 1
T3 construct: gene PRKACB

[4] = tested on: PKMYT1; conditions: concentration: 1 μM, replicates: in singlicate; n = 1
[5] = tested on: PKN1; conditions: concentration: 1 μM, replicates: in singlicate, n = 1
[6] = tested on: PKN2; conditions: concentration: 1 μM, replicates: in singlicate, n = 1
[7] = tested on: PLK1; conditions: concentration: 1 μM, replicates: in singlicate, n = 1
[8] = tested on: PLK2; conditions: concentration: 1 μM, replicates: in singlicate, n = 1
[9] = tested on: PLK3; conditions: concentration: 1 μM, replicates: in singlicate, n = 1
[10] = tested on: PLK4; conditions: concentration: 1 μM, replicates: in singlicate, n = 1
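Further: KINOMEscan kinase panel screen.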

SMILES	%Inh [1] [%]	%Inh [2] [%]	%Inh [3] [%]	%Inh [4] [%]	%Inh [5] [%]	%Inh [6] [%]	%Inh [7] [%]	%Inh [8] [%]	%Inh [9] [%]	%Inh [10] [%]	%Inh ([1]; 1 µM)	%Inh ([2]; 1 µM)	%Inh ([3]; 1 µM)	%Inh ([5]; 1 µM)	%Inh ([6]; 1 µM)	%Inh ([7]; 1 µM)	%Inh ([8]; 1 µM)	%Inh ([9]; 1 µM)	%Inh ([10]; 1 µM)
O=C(Nc1n[nH]c2nc(-c3ccco3)c(Br)cc12)c1ccc(CN2CCCC2)cc1.O=C(O)[C@H](O)[C@@H](O)C(=O)O [SB-742352]	0	0	0	0	0	21	0	0	0	3	–	–	–	–	–	–	–	–	–
COc1ccc(-c2nc3n(c2-c2ccncc2)CCC3)cc1 [SKF-104493]	–	–	–	0	–	–	–	–	–	–	0% and 9%	5% and 0%	7% and 0%	7% and 0%	23% and 0%	22% and 0%	11% and 0%	1% and 0%	0% and 15%
COc1ccc(NC(=O)Nc2ccc(C)c(-c3ccc(C(=O)Nc4ccncc4)cc3)c2)cc1 [GSK1398475]	0	8	0	0	0	0	0	0	0	0	–	–	–	–	–	–	–	–	–
Nc1nccc2scc(-c3ccc4c(c3)CCN4C(=O)Cc3cc(F)ccc3F)c12 [GSK2587663]	13	0	12	1	0	0	0	0	0	0	–	–	–	–	–	–	–	–	–
